Values without a mark were called inactive. No rule for the calls is given here.

What is called inhibition is how much of the control response was suppressed.

In the assay the target is Pantothenate synthetase (Mycobacterium tuberculosis (strain ATCC 25618 / H37Rv)) (UniProt P9WIL5). As to the kind of experiment: Recombinant Mtb pantothenate synthetase (PanC) inhibitors, coupled enzyme, confirmatory (AID 375).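 Also: 0% = full reaction with vehicle and 100% = no enzyme background.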 Particulars: coupled enzyme assay; at 10 µM, hits give high values.
Pantothenate synthetase (Mycobacterium tuberculosis (strain ATCC 25618 / H37Rv)), sequence (P9WIL5 whole entry, looked up): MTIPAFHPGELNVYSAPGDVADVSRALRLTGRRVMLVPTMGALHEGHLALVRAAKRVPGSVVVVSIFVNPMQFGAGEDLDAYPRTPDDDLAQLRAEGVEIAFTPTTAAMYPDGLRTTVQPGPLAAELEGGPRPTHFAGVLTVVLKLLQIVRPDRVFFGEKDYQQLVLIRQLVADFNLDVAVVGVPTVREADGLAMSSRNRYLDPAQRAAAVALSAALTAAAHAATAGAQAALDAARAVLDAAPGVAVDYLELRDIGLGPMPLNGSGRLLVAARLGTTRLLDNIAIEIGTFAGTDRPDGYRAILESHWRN
Turning to `COc1ccc2cc(CN(Cc3ccco3)C(c3nnnn3C3CCCCC3)C(C)C)c(=O)[nH]c2c1` (centres undefined), the inhibition is 5%.

In the case of `Cc1sc2nc(CN3CCN(S(=O)(=O)c4cccc5nonc45)CC3)[nH]c(=O)c2c1C`, the inhibition is 0%.

For the molecule `CC(C)Cn1c2c(c(O)c(C(=O)Nc3ncccc3O)c1=O)CCCC2`, the inhibition was 0%.

With `COC(=O)c1ccccc1NC(=O)CSc1nnc(-c2ccncc2)o1`, the inhibition was 0%.

In the case of `COCCCNC(=O)c1ccccc1NS(=O)(=O)c1ccc(C)cc1`, the inhibition is 1%.

Turning to `CCN(CC)C(=O)Oc1ccccc1NC(C)=O`, the inhibition is 1%.

As for `O=C(NCC(=O)N(c1cnc2ccccc2c1)C(C(=O)NC1CCCC1)c1ccncc1)c1ccco1` (centres undefined), the inhibition is 0%.

Consider `Cc1cc(NC(=O)c2ccccc2Oc2ccccc2)no1`, for which the inhibition is 12%.

`CC1=C(/C=C/C(C)=C/C=C/C(C)=C/C(=O)O)C(C)(C)CCC1`: the inhibition is 0%.

As to `CNC(=O)CC(C(=O)O)c1ccc(OC(C)C)cc1` (centres undefined), the inhibition is 0%.

With `NC(=O)CSc1cn(CCNC(=O)c2cccs2)c2ccccc12`, the inhibition was 0%.

Regarding `CCOC(=O)N1CCN(c2cc3nccnc3cc2F)CC1`, the inhibition is 6%.

Regarding `C#CCSc1nnc(-c2ccccc2)c(=O)[nH]1`, the inhibition is 0%.

On to `CC(NC(=O)Nc1nccs1)(C(F)(F)F)C(F)(F)F`, for which the inhibition was 5%.

In the case of `Cc1cccc(-n2nnc(C(=O)NCc3ccccc3)c2N)c1`, the inhibition is 0%.

On to `CC(Sc1nc(-c2ccccc2)cc(C(F)(F)F)n1)C(=O)N1CCCC1` (centres undefined), for which the inhibition is 1%.

Regarding `Cc1cc(O)c(-c2cc(C(=O)Nc3ccc(S(=O)(=O)N4CCOCC4)cc3)[nH]n2)cc1C`, the inhibition was 0%.

Turning to `Cc1cc2c(c(=O)o1)C(Cc1ccccc1)C(C#N)=C(N)O2` (centres undefined), the inhibition was 1%.

Regarding `O=C(Nc1ccccc1C(=O)N1CCOCC1)C1CCC(=O)N1C1CCCC1` (centres undefined), the inhibition is 1%.

For `CC(C)(C)n1nnnc1CN(Cc1ccco1)Cc1cc2cc3c(cc2[nH]c1=O)OCO3`, the inhibition was 0%.

Regarding `O=C(CSc1nnc(-c2c[nH]c3ccccc23)o1)N(Cc1ccccc1)c1ccc(F)cc1`, the inhibition was 0%.

Consider `CCOC(=O)c1c(C)[nH]c(C)c1C(=O)COc1ccc(NC(=O)c2ccco2)cc1`, for which the inhibition is 1%.

For `Cc1c(Cc2ccccc2)sc(N)c1C(N)=O`, the inhibition was 0%.

For the molecule `CCOC(=O)c1cccnc1SCC(=O)NC(C)CC` (centres undefined), the inhibition is 0%.

In the case of `O=C(O)c1ccc(-n2nnnc2Oc2ccccc2C(=O)N2CCOCC2)cc1`, the inhibition was 4%.

For the molecule `COc1ccc2c(C)nc(Nc3nc(C)cc(C)n3)nc2c1`, the inhibition was 6%.

For `c1ccc(CNc2ncnc3ccccc23)cc1`, the inhibition was 12%.

Turning to `COc1ccc(Nc2ncnc3c2cnn3-c2ccccc2)cc1OC`, the inhibition was 1%.

In the case of `Cc1noc(/C=C/N(C)C)c1S(=O)(=O)N1CCCC(C(=O)NC2CCCCC2)C1` (centres undefined), the inhibition is 8%.

For the molecule `c1ccc(OCCCn2nnc(-c3cccnc3)n2)cc1`, the inhibition was 3%.

For `Cc1ccc(-c2cc(C(F)(F)F)n3ncc(C(=O)O)c3n2)cc1`, the inhibition is 5%.

For `Cc1ccccc1OCCn1c(=O)oc2ccccc21`, the inhibition was 2%.

For `COCCOC(=O)C1=C(C)Nc2ncnn2C1c1ccc(F)cc1` (centres undefined), the inhibition was 0%.

`COC(=O)c1cc2oc(C)cc2n1CC(=O)N(C)c1ccccc1`: the inhibition is 0%.

For the molecule `Cc1cc(C)c2[nH]c(=O)c(C(c3nnnn3Cc3ccc4c(c3)OCO4)N3CCC(C)CC3)cc2c1` (centres undefined), the inhibition is 0%.

On to `Clc1ccc2c(c1)C(N1CCNCC1)=Nc1ccccc1O2`, for which the inhibition was 8%.

As for `CCCN(Cc1cc2ccc(C)cc2[nH]c1=O)C(=O)c1cccnc1`, the inhibition was 2%.

Regarding `CCOc1ccccc1C(=O)Nc1cc(=O)n(C)c(=O)n1C`, the inhibition was 10%.

Turning to `CC1=C(C(=O)OCC(C)C)C(c2cc3c(cc2Br)OCO3)NC(=O)N1C` (centres undefined), the inhibition was 0%.

The values above are taken from PubChem BioAssay.
